# Reference: the supplement of paper PMC4466140
# Key:
# Experiment in all cases: SPOT peptide array binding signal intensity (averaged, normalized) (arbitrary units (background-subtracted, floor 0; scale differs between SH3 domains)); higher = stronger binding of the SH3 domain to the peptide
# AgAbp1 = biological target: AgAbp1
# In short: (§1)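 Cellulose membranes carried synthetic 15-mer peptides with cysteines swapped for serines. These were incubated overnight at 4°C with 10 μg/ml of GST-fused SH3 domains from four yeast species in TBS-based blocking buffer. Binding signal, detected with anti-GST antibody and quantified in Genespotter, is the normalized, background-subtracted spot intensity averaged over replicates, in arbitrary units specific to each domain.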
# AgBbc1 = biological target: AgBbc1
# In short: as §1
# AgBem1-D1 = biological target: AgBem1-D1
# In short: as §1
# AgBzz1-D1 = biological target: AgBzz1-D1
# In short: as §1
# AgBzz1-D2 = biological target: AgBzz1-D2
# In short: as §1
# AgCyk3 = biological target: AgCyk3
# In short: as §1
# AgFus1 = biological target: AgFus1
# In short: as §1
# AgHof1 = biological target: AgHof1
# In short: as §1
# AgHse1 = biological target: AgHse1
# In short: as §1
# AgLsb1 = biological target: AgLsb1
# In short: as §1
# AgLsb4 = biological target: AgLsb4
# In short: as §1
# AgMyo5 = biological target: AgMyo5
# In short: as §1
# AgNbp2 = biological target: AgNbp2
# In short: as §1
# AgRvs167 = biological target: AgRvs167
# In short: as §1
# AgSho1 = biological target: AgSho1
# In short: as §1
# AgSla1-D1-D2 = biological target: AgSla1-D1-D2
# In short: as §1
# AgSla1-D3 = biological target: AgSla1-D3
# In short: as §1
# CaAbp1-D1 = biological target: CaAbp1-D1
# In short: as §1
# CaAbp1-D2 = biological target: CaAbp1-D2
# In short: as §1
# CaBbc1 = biological target: CaBbc1
# In short: as §1
# CaBem1-D1 = biological target: CaBem1-D1
# In short: as §1
# CaBzz1-D1 = biological target: CaBzz1-D1
# In short: as §1
# CaBzz1-D2 = biological target: CaBzz1-D2
# In short: as §1
# CaCyk3 = biological target: CaCyk3
# In short: as §1
# CaFus1 = biological target: CaFus1
# In short: as §1
# CaHof1 = biological target: CaHof1
# In short: as §1
# CaHse1 = biological target: CaHse1
# In short: as §1
# CaLsb1 = biological target: CaLsb1
# In short: as §1
# CaLsb4 = biological target: CaLsb4
# In short: as §1
# CaMyo5 = biological target: CaMyo5
# In short: as §1
# CaNbp2 = biological target: CaNbp2
# In short: as §1
# CaRvs167 = biological target: CaRvs167
# In short: as §1
# CaRvs167-3 = biological target: CaRvs167-3
# In short: as §1
# CaSho1 = biological target: CaSho1
# In short: as §1
# CaSla1-D1-D2 = biological target: CaSla1-D1-D2
# In short: as §1
# CaSla1-D3 = biological target: CaSla1-D3
# In short: as §1
# ScAbp1 = biological target: ScAbp1
# In short: as §1
# ScBbc1 = biological target: ScBbc1
# In short: as §1
# ScBem1-D1 = biological target: ScBem1-D1
# In short: as §1
# ScBzz1-D1 = biological target: ScBzz1-D1
# In short: as §1
# ScBzz1-D2 = biological target: ScBzz1-D2
# In short: as §1
# ScCyk3 = biological target: ScCyk3
# In short: as §1
# ScFus1 = biological target: ScFus1
# In short: as §1
# ScHof1 = biological target: ScHof1
# In short: as §1
# ScHse1 = biological target: ScHse1
# In short: as §1
# ScLsb1 = biological target: ScLsb1
# In short: as §1
# ScLsb2 = biological target: ScLsb2
# In short: as §1
# ScLsb3 = biological target: ScLsb3
# In short: as §1
# ScLsb4 = biological target: ScLsb4
# In short: as §1
# ScMyo3 = biological target: ScMyo3
# In short: as §1
# ScMyo5 = biological target: ScMyo5
# In short: as §1
# ScNbp2 = biological target: ScNbp2
# In short: as §1
# ScPex13 = biological target: ScPex13
# In short: as §1
# ScRvs167 = biological target: ScRvs167
# In short: as §1
# ScSho1 = biological target: ScSho1
# In short: as §1
# ScSla1-D1-D2 = biological target: ScSla1-D1-D2
# In short: as §1
# ScSla1-D3 = biological target: ScSla1-D3
# In short: as §1
# SpAbp1-D1 = biological target: SpAbp1-D1
# In short: as §1
# SpBbc1 = biological target: SpBbc1
# In short: as §1
# SpBzz1-D1 = biological target: SpBzz1-D1
# In short: as §1
# SpBzz1-D2 = biological target: SpBzz1-D2
# In short: as §1
# SpCyk3 = biological target: SpCyk3
# In short: as §1
# SpHof1 = biological target: SpHof1
# In short: as §1
# SpHof1-2 = biological target: SpHof1-2
# In short: as §1
# SpHof1-3 = biological target: SpHof1-3
# In short: as §1
# SpHse1 = biological target: SpHse1
# In short: as §1
# SpLsb1 = biological target: SpLsb1
# In short: as §1
# SpLsb4 = biological target: SpLsb4
# In short: as §1
# SpMyo1 = biological target: SpMyo1
# In short: as §1
# SpNbp2 = biological target: SpNbp2
# In short: as §1
# SpPex13 = biological target: SpPex13
# In short: as §1
# SpRvs167 = biological target: SpRvs167
# In short: as §1
# SpSla1-D1-D2 = biological target: SpSla1-D1-D2
# In short: as §1
# SpSla1-D3 = biological target: SpSla1-D3
# In short: as §1
binder,measurement,setting,value
SGVRLPAPPPPPRRG,SPOT peptide array binding signal intensity,AgAbp1,606
same,SPOT peptide array binding signal intensity,AgBbc1,1230
same,SPOT peptide array binding signal intensity,AgBem1-D1,36
same,SPOT peptide array binding signal intensity,AgBzz1-D1,404
same,SPOT peptide array binding signal intensity,AgBzz1-D2,140
same,SPOT peptide array binding signal intensity,AgCyk3,2
same,SPOT peptide array binding signal intensity,AgFus1,21
same,SPOT peptide array binding signal intensity,AgHof1,472
same,SPOT peptide array binding signal intensity,AgHse1,24.5
same,SPOT peptide array binding signal intensity,AgLsb1,699
same,SPOT peptide array binding signal intensity,AgLsb4,1040
same,SPOT peptide array binding signal intensity,AgMyo5,579
same,SPOT peptide array binding signal intensity,AgNbp2,1250
same,SPOT peptide array binding signal intensity,AgRvs167,1310
same,SPOT peptide array binding signal intensity,AgSho1,36
same,SPOT peptide array binding signal intensity,AgSla1-D1-D2,38
same,SPOT peptide array binding signal intensity,AgSla1-D3,61
same,SPOT peptide array binding signal intensity,CaAbp1-D1,1510
same,SPOT peptide array binding signal intensity,CaAbp1-D2,1030
same,SPOT peptide array binding signal intensity,CaBbc1,1050
same,SPOT peptide array binding signal intensity,CaBem1-D1,544
same,SPOT peptide array binding signal intensity,CaBzz1-D1,3080
same,SPOT peptide array binding signal intensity,CaBzz1-D2,1360
same,SPOT peptide array binding signal intensity,CaCyk3,44
same,SPOT peptide array binding signal intensity,CaFus1,74
same,SPOT peptide array binding signal intensity,CaHof1,114
same,SPOT peptide array binding signal intensity,CaHse1,20
same,SPOT peptide array binding signal intensity,CaLsb1,0.5
same,SPOT peptide array binding signal intensity,CaLsb4,1890
same,SPOT peptide array binding signal intensity,CaMyo5,42
same,SPOT peptide array binding signal intensity,CaNbp2,216
same,SPOT peptide array binding signal intensity,CaRvs167,1350
same,SPOT peptide array binding signal intensity,CaRvs167-3,10.2
same,SPOT peptide array binding signal intensity,CaSho1,34
same,SPOT peptide array binding signal intensity,CaSla1-D1-D2,3580
same,SPOT peptide array binding signal intensity,CaSla1-D3,77.2
same,SPOT peptide array binding signal intensity,ScAbp1,452
same,SPOT peptide array binding signal intensity,ScBbc1,267
same,SPOT peptide array binding signal intensity,ScBem1-D1,≤ 0
same,SPOT peptide array binding signal intensity,ScBzz1-D1,257
same,SPOT peptide array binding signal intensity,ScBzz1-D2,36
same,SPOT peptide array binding signal intensity,ScCyk3,6.5
same,SPOT peptide array binding signal intensity,ScFus1,3.5
same,SPOT peptide array binding signal intensity,ScHof1,482
same,SPOT peptide array binding signal intensity,ScHse1,169
same,SPOT peptide array binding signal intensity,ScLsb1,438
same,SPOT peptide array binding signal intensity,ScLsb2,438
same,SPOT peptide array binding signal intensity,ScLsb3,2990
same,SPOT peptide array binding signal intensity,ScLsb4,2100
same,SPOT peptide array binding signal intensity,ScMyo3,1670
same,SPOT peptide array binding signal intensity,ScMyo5,864
same,SPOT peptide array binding signal intensity,ScNbp2,622
same,SPOT peptide array binding signal intensity,ScPex13,1050
same,SPOT peptide array binding signal intensity,ScRvs167,3210
same,SPOT peptide array binding signal intensity,ScSho1,1100
same,SPOT peptide array binding signal intensity,ScSla1-D1-D2,2820
same,SPOT peptide array binding signal intensity,ScSla1-D3,9
same,SPOT peptide array binding signal intensity,SpAbp1-D1,2280
same,SPOT peptide array binding signal intensity,SpBbc1,19.2
same,SPOT peptide array binding signal intensity,SpBzz1-D1,3360
same,SPOT peptide array binding signal intensity,SpBzz1-D2,1490
same,SPOT peptide array binding signal intensity,SpCyk3,17
same,SPOT peptide array binding signal intensity,SpHof1,248
same,SPOT peptide array binding signal intensity,SpHof1-2,231
same,SPOT peptide array binding signal intensity,SpHof1-3,1500
same,SPOT peptide array binding signal intensity,SpHse1,67.5
same,SPOT peptide array binding signal intensity,SpLsb1,870
same,SPOT peptide array binding signal intensity,SpLsb4,6010
same,SPOT peptide array binding signal intensity,SpMyo1,502
same,SPOT peptide array binding signal intensity,SpNbp2,26
same,SPOT peptide array binding signal intensity,SpPex13,35
same,SPOT peptide array binding signal intensity,SpRvs167,2550
same,SPOT peptide array binding signal intensity,SpSla1-D1-D2,993
same,SPOT peptide array binding signal intensity,SpSla1-D3,0.5
RKRAPTPPAPSRSEK,SPOT peptide array binding signal intensity,SpBzz1-D2,157
same,SPOT peptide array binding signal intensity,SpCyk3,≤ 0
same,SPOT peptide array binding signal intensity,SpHof1,140
same,SPOT peptide array binding signal intensity,SpHof1-2,5.75
same,SPOT peptide array binding signal intensity,SpHof1-3,486
same,SPOT peptide array binding signal intensity,SpHse1,123
same,SPOT peptide array binding signal intensity,SpLsb1,39.2
same,SPOT peptide array binding signal intensity,SpLsb4,1110
same,SPOT peptide array binding signal intensity,SpMyo1,4.5
same,SPOT peptide array binding signal intensity,SpNbp2,67.5
same,SPOT peptide array binding signal intensity,SpPex13,≤ 0
same,SPOT peptide array binding signal intensity,SpRvs167,450
same,SPOT peptide array binding signal intensity,SpSla1-D1-D2,199
same,SPOT peptide array binding signal intensity,SpSla1-D3,≤ 0
TSFKGRPKPPKTLKH,SPOT peptide array binding signal intensity,AgAbp1,590
same,SPOT peptide array binding signal intensity,AgBbc1,17.8
same,SPOT peptide array binding signal intensity,AgBem1-D1,≤ 0
same,SPOT peptide array binding signal intensity,AgBzz1-D1,≤ 0
same,SPOT peptide array binding signal intensity,AgBzz1-D2,28
same,SPOT peptide array binding signal intensity,AgCyk3,≤ 0
same,SPOT peptide array binding signal intensity,AgFus1,3
same,SPOT peptide array binding signal intensity,AgHof1,22.5
same,SPOT peptide array binding signal intensity,AgHse1,65.5
same,SPOT peptide array binding signal intensity,AgLsb1,≤ 0
same,SPOT peptide array binding signal intensity,AgLsb4,20
same,SPOT peptide array binding signal intensity,AgMyo5,1.5
same,SPOT peptide array binding signal intensity,AgNbp2,≤ 0
same,SPOT peptide array binding signal intensity,AgRvs167,2
same,SPOT peptide array binding signal intensity,AgSho1,≤ 0
same,SPOT peptide array binding signal intensity,AgSla1-D1-D2,71
same,SPOT peptide array binding signal intensity,AgSla1-D3,5.5
same,SPOT peptide array binding signal intensity,CaAbp1-D1,1460
same,SPOT peptide array binding signal intensity,CaAbp1-D2,1380
same,SPOT peptide array binding signal intensity,CaBbc1,43.5
same,SPOT peptide array binding signal intensity,CaBem1-D1,≤ 0
same,SPOT peptide array binding signal intensity,CaBzz1-D1,80.5
same,SPOT peptide array binding signal intensity,CaBzz1-D2,67.8
same,SPOT peptide array binding signal intensity,CaCyk3,3
same,SPOT peptide array binding signal intensity,CaFus1,44.5
same,SPOT peptide array binding signal intensity,CaHof1,2.75
same,SPOT peptide array binding signal intensity,CaHse1,2.75
same,SPOT peptide array binding signal intensity,CaLsb1,≤ 0
same,SPOT peptide array binding signal intensity,CaLsb4,≤ 0
same,SPOT peptide array binding signal intensity,CaMyo5,2.5
